From PubChem
Most compounds without a hit are left out; they make up all but 4.5% or so of the library.
Mdm2 MdmX PPI = human Mdm2/MdmX binding inhibition; O15151+Q00987; SaOS-2 split-luciferase Mdm2/MdmX complementation, luminescence; inhibition, % at 8 µM; 330,000 compounds, 3% hits;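 active = inhibition of at least 50% at 8 µM in the primary screen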
Jurkat NFkB inh = lowers PMA/ionomycin-induced NF-kB signal in Jurkat cells; PMA/ionomycin-induced NF-kB luciferase reporter, luminescence; inhibition, % at 4 µM; 330,000 compounds, 0.53% hits; AID 435003; in the data active = inhibition above about 50%
aSyn UTR inh = MLPCN primary screen, SNCA 5' untranslated region; alpha-synuclein 5'UTR reporter, inhibitor activity; inhibition, % (tested at 7.5 µM); 300,000 compounds, 0.82% hits; in the data active = inhibition above about 60%; inconclusive = no clear call, values can overlap the other calls;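 also: H4 neuroglioblastoma cells stably carrying SNCA 5'UTR luciferase fusion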
CSC inhib = blocks cancer stem cells | cancer stem cell-like cells viability, luminescence | inhibition, % at 7.5 µM | 300,000 compounds, 1.1% hits; in the data active = inhibition above about 75%; inconclusive = no clear call, values can overlap the other calls; tested in HMLE shEcad cells
697 NFkB inh = lowers PMA/ionomycin-induced NF-kB signal in 697 B cells; 697 B-cell NF-kB luciferase reporter, 16 h; inhibition, % at 4 µM; 330,000 compounds, 0.33% hits; AID 435022; in the data active = inhibition above about 35%
Gli-Sufu block = blocks Gli-Sufu signaling in a luciferase reporter | Sufu-KO-LIGHT fibroblasts, Gli luciferase reporter luminescence | inhibition, % at 5 µM | 340,000 compounds, 0.74% hits | AID 588413;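 active = inhibition above about 55%, limit read from the data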
Mdm2 MdmX conf = human Mdm2/MdmX binding inhibition, confirmed; inhibition, % at 8 µM; luminescent assay; 10,000 compounds, 55% hits; shares compounds with Mdm2 MdmX PPI; AID 489028; in the data active = inhibition above about 40%
Full FLuc ctr = inhibits full-length luciferase, flagging false Mdm2/MdmX hits. SaOS-2 full-length luciferase counterscreen, luminescence. 6,200 compounds, 77% hits. inhibition, % at 8 µM. shares compounds with Mdm2 MdmX PPI;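 active = mean inhibition at 8 µM reaching about 37%, which flags the compound as non-specific, limit read from the data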;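 also: p53-null SaOS-2 cells with luciferase driven by a doxycycline-inducible promoter; compound on cells about two nights before reading with doxycycline added after day one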
Numbers stand for hits; . = inactive; ? = inconclusive; / = no result shown.

SMILES	Mdm2 MdmX PPI	Jurkat NFkB inh	aSyn UTR inh	CSC inhib	697 NFkB inh	Gli-Sufu block	Mdm2 MdmX conf	Full FLuc ctr
CSc1ccc(CNc2ccccc2)cc1	.	.	.	.	.	/	/	/
COc1ccc(CCN2C(=O)CSC2=S)cc1OC	85	.	.	.	.	.	84	40
CCCCNc1c(-c2cccc(-c3ccc(OC)cc3)c2)nc2cc(C)ccn12	92	.	/	/	.	.	.	/
C=CCNc1ncnc2c1ncn2C1OC(CO)C(O)C1O (centres undefined)	56	.	.	77	.	.	.	/
Nn1c(Cc2cccc3ccccc23)nnc1SCCOc1ccc(F)cc1	.	.	.	.	.	.	/	/
CCN(CC)Cc1ccc(NC(=O)c2sc3cc(Cl)ccc3c2Cl)cc1	55	.	104	101	.	.	.	/
Cc1ccc(CN(C(=O)COc2cccc(C)c2C)C2CCS(=O)(=O)C2)o1 (centres undefined)	.	.	.	.	.	.	/	/
O=C(O)c1ccccc1C(=O)Nc1ccc(-n2ccc(C(F)(F)F)n2)cc1	.	.	.	.	.	.	/	/
CCOc1nnnc2c1sc1nc(N3CCOCC3)c3c(c12)CCCC3	.	.	.	.	.	.	/	/
CCOc1ccc(CNC(=O)Cn2nc(C)n3nc(-c4ccccc4)cc3c2=O)cc1	97.3	.	.	.	.	.	.	/
CC1(C)C(=O)Nc2ccccc2N1C(=O)COc1cc(Cl)ccc1Cl	.	.	/	.	.	.	/	/
Cc1cc(N2CCN(Cc3ccccc3)CC2)n2nc(C)c(-c3ccccc3)c2n1	.	.	.	.	.	.	/	/
COc1ccc(C(=O)CC(=O)c2ccccc2)cc1	.	.	.	.	.	.	/	/
Oc1c(N=Nc2ccccn2)ccc2ccccc12	91.0	.	73.7	99.2	.	81.8	46.0	46.4
COc1ccccc1NC(=O)c1sc2ncn(Cc3ccc(C)cc3)c(=O)c2c1C	54.8	.	.	.	.	.	.	/
CCN(CC(=O)Nc1ccc(S(=O)(=O)N2CCCC2)cc1)CC(=O)Nc1ccccc1C(F)(F)F	.	.	/	.	.	.	/	/
Cc1ccccc1C(=O)c1cccn1CC(=O)NCCCN1CCCCC1	.	.	.	/	.	.	/	/
Cc1cc(C(=O)COC(=O)c2ccc3c(c2)OCO3)c(C)n1Cc1cccs1	.	.	.	.	.	.	/	/
Cc1cc2c3c([nH]c2cc1S(=O)(=O)N1CCC2(CC1)OCCO2)CCCC3=O	.	.	.	.	.	.	/	/
Cc1cc(C)c(C)c(S(=O)(=O)N2C(=S)NC(=O)C2C(C)C)c1C (centres undefined)	.	.	.	.	.	.	/	/
COc1cccc(C(=O)O/N=C(\N)c2ccccn2)c1OC	.	.	.	.	.	.	/	/
CC(C)(C)OC(=O)NCc1ccc(NC(=O)c2nc[nH]c2C(=O)N[C@@H](Cc2ccccc2)C(=O)OCc2ccccc2)cc1	60	.	.	.	.	.	.	/
Cc1ccc2nc3c(c(Nc4ccc(O)cc4)c2c1)CCC3	.	.	.	.	.	.	/	/
c1ccc2nc3c(nc2c1)[nH]c1ccccc13	.	.	.	.	.	.	/	/
Cc1ccc(O)c(C(=O)c2cnc3c(c2)CN(CCC(C)C)C(=O)N3)c1	54	.	.	.	.	.	.	/
SMILES	Mdm2 MdmX PPI	Jurkat NFkB inh	aSyn UTR inh	CSC inhib	697 NFkB inh	Gli-Sufu block	Mdm2 MdmX conf	Full FLuc ctr
COc1ccc(C2CC(c3cccc(C(F)(F)F)c3)=NN2c2ccc(S(N)(=O)=O)cc2)cc1 (centres undefined)	87	/	/	/	.	.	.	/
Cc1ccc(C)c(N2CCN(C(=O)Cn3ncc4c([nH]c5ccc(C)cc54)c3=O)CC2)c1	52	.	.	.	.	.	.	/
O=C(Nc1ccccc1)c1ccc(CN2CCc3ccccc3C2)cc1	.	.	.	.	.	.	/	/
O=C(N/N=C/c1cccc(O)c1)c1ccc(COc2cccc3cccnc23)cc1	53.7	.	.	.	.	.	.	/
COc1ccc(N(CC(=O)Nc2ccccc2C(F)(F)F)C2=NC3CS(=O)(=O)CC3S2)cc1 (centres undefined)	.	.	.	.	.	.	/	/
C/C(CC1CC2=C(CC1(C)C)C(C)(C)CCC2)=N\NC(N)=S (centres undefined)	51	.	.	/	.	.	.	/
Cc1cc(C)c(S(=O)(=O)c2ccccc2)c(OC(=O)c2c(Cl)cc(Cl)cc2Cl)n1	52.3	.	.	.	.	.	.	/
O=c1[nH]nc(Sc2ncnc3sccc23)n1CCc1ccccc1	85.4	.	.	.	.	.	43.1	.
CN(C)c1nc(NCc2ccccc2)nc(N/N=C/c2ccc(Br)cc2)n1	90	.	.	.	.	.	.	/
CCOC(=O)c1cc(-c2ccccc2)sc1NC(=O)c1ccc(OC)cc1	75.0	.	.	.	.	.	.	/
COc1ccc(-c2ccnc(-c3ccc(O)cc3)n2)cc1	52	.	.	.	.	.	.	84
O=C1c2ccccc2NC(c2ccc(Br)s2)N1O (centres undefined)	53.8	.	.	.	.	.	62.0	43.9
Cc1ccc(NC(=O)c2nc[nH]c2C(=O)N[C@H](C)c2ccccc2)cc1	.	.	/	.	.	.	/	/
Cc1oc2c(Cl)c(Cl)c(O)c(CN(C)C)c2c1C(=O)c1ccc(Cl)cc1	59	.	.	.	.	.	66	.
COc1ccc(Nc2nc(-c3cccc([N+](=O)[O-])c3)nc3ccccc23)cc1	55.1	.	.	123.7	.	.	.	/
COC(=O)c1c(-c2cc(OC)cc(OC)c2)sc2ccc(OC)cc12	.	.	/	/	.	.	/	/
COc1cccc(CNC(=O)Cc2ccc(-c3ccccc3)cc2)c1	67	.	.	/	.	.	59	61
COc1cc(NC(=O)CSc2nc3[nH]ncc3c(=O)n2-c2ccc(Cl)cc2)cc(OC)c1	59	.	.	.	.	.	.	/
Cc1cc(C(=O)COC(=O)c2ccccc2O)c(C)n1Cc1cccs1	97	.	93	.	.	81	94	.
COc1ccc(C(C)NC(=O)Cc2cccs2)cc1 (centres undefined)	.	.	.	.	.	.	/	/
CCN(Cc1ccccc1)S(=O)(=O)c1ccc(C(=O)N(CCCN(C)C)c2nc3cc4c(cc3s2)OCCO4)cc1	78	.	.	.	.	.	.	77
O=C(Nc1ncc(S(=O)(=O)c2ccc([N+](=O)[O-])cc2)s1)c1ccc2ccccc2c1	71	.	.	?	.	.	.	/
O=C(Nc1ncc(Cc2cccc(Cl)c2Cl)s1)c1ccc([N+](=O)[O-])cc1	.	.	.	.	.	.	/	/
COc1ccc(Cc2nnc(SCc3ccc([N+](=O)[O-])cc3)o2)cc1	60	.	.	.	.	.	61	.
